In PubChem BioAssay (NCI):
About 79,000 compounds went through this panel and 15% of them were active in at least one assay; those are over-represented in the sample as a whole. Unmarked numbers belong to inactive results. Active and inactive are the calls of the source. Cut-off read from the data, not from the text of the source: active = growth inhibition above about 70%; inactive = the rest.

Test: NCI Yeast Anticancer Drug Screen. Data for the wt1 strain (AID 149);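 note: 0% = growth of vehicle-treated wt1 cultures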
Settings: S. cerevisiae wt1 strain (SPY 50644) growth inhibition, active compounds read high
Protocol: Growth inhibition of yeast strains with defined genetic alterations is measured as a screen for potential anti-cancer activity. Selected strains with alterations in DNA damage repair or cell cycle control were exposed to compounds and growth inhibition was measured relative to vehicle treated controls. The strain used in this assay is wt1

O=[N+]([O-])c1ccc(N/N=C/Cc2ccccc2)c([N+](=O)[O-])c1
growth inhibition (at 1.2 µM): -1%
growth inhibition (at 3.7 µM): -2%
growth inhibition (at 11.0 µM): -3%
growth inhibition (at 33.0 µM): -6%
growth inhibition (at 100.0 µM): -12%

O=C(O)CCCC1CCCc2c1ccc1ccccc21 (stereo not given)
growth inhibition (at 1.2 µM): -3%
growth inhibition (at 3.7 µM): 2%
growth inhibition (at 11.0 µM): 2%
growth inhibition (at 33.0 µM): 38%
growth inhibition (at 100.0 µM): 99% (active)

Clc1ccc2c(c1)N(CCCN1CCCC13CCCCC3)c1ccccc1S2
growth inhibition (at 1.2 µM): 1%
growth inhibition (at 3.7 µM): -3%
growth inhibition (at 11.0 µM): -5%
growth inhibition (at 33.0 µM): -5%
growth inhibition (at 100.0 µM): -7%

COc1cc(C2c3cc4c(cc3OC(OC(C)=O)C2C)OCO4)cc(OC)c1OC (stereo not given)
growth inhibition (at 1.2 µM): -2%
growth inhibition (at 3.7 µM): -3%
growth inhibition (at 11.0 µM): -5%
growth inhibition (at 33.0 µM): -11%
growth inhibition (at 100.0 µM): 56%

O=C1CC(=O)c2ccccc21
growth inhibition (at 1.2 µM): 0%
growth inhibition (at 3.7 µM): -1%
growth inhibition (at 11.0 µM): 0%
growth inhibition (at 33.0 µM): 5%
growth inhibition (at 100.0 µM): 17%

Brc1ccccc1-c1ncc(-c2ccccc2)o1
growth inhibition (at 1.2 µM): -12%
growth inhibition (at 3.7 µM): -26%
growth inhibition (at 11.0 µM): -12%
growth inhibition (at 33.0 µM): 21%
growth inhibition (at 100.0 µM): 44%

Cc1ccc(S/C(=C\C(=O)O)c2ccccc2)cc1
growth inhibition (at 1.2 µM): -6%
growth inhibition (at 3.7 µM): -7%
growth inhibition (at 11.0 µM): -8%
growth inhibition (at 33.0 µM): -2%
growth inhibition (at 100.0 µM): 10%

CCN(CC)CCN(C)CCc1ccc(Br)cc1
growth inhibition (at 1.2 µM): 5%
growth inhibition (at 3.7 µM): 11%
growth inhibition (at 11.0 µM): 19%
growth inhibition (at 33.0 µM): 32%
growth inhibition (at 100.0 µM): 83% (active)
